Data taken from PubChem BioAssay.
For some assays here: Entries with a potency or affinity are not part of this list. The source made the active and inactive calls.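 The calls were made as follows, unless noted: active = earlier screen potentiator hit that boosts the TRPC4 ion channel at some dose, with a dose response; inactive = no potentiation, no dose response, or not a prior hit.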

Assays:
[1] = test system: TRPC4 beta (transient receptor potential cation channel C4), mouse; assay: TRPC4 cation channel opening, retest – cell-based, Fluo4 calcium, HEK293 TRPC4beta/mu-opioid, duplicates, 10 µM, confirmation (AID 2426;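 active = fluorescence ratio normalized to control raised more than 50% in primary screen plus both repeat runs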;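 as to activation: percent rise of integrated ratio over buffer wells lacking compound which define 0%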); details: Fluo4 calcium fluorescence, at 10 µM; active compounds read high
[2] = test system: transient receptor potential cation channel C4 beta (TRPC4), mouse; assay: TRPC4 cation channel opening, second retest – cell-based, second round, Fluo4, HEK293 TRPC4beta/mu-opioid, 1 µM, confirmation (AID 2461;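 active = primary screen active and over 50% activation in each of two duplicate runs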;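 as to activation: 0% = wells without test compound as baseline of integrated fluorescence ratio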); details: Fluo4 calcium fluorescence, at 1 µM; active compounds read high
[3] = test system: TRPC4 (transient receptor potential cation channel C4 beta), mouse; assay: potentiation of DAMGO EC20 TRPC4 response – cell-based, second round, Fluo-4, HEK293 TRPC4beta/mu-opioid, 1 µM, confirmation (AID 2554;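 active = primary screen hit whose fluorescence ratio, in both repeats, exceeds the weak agonist control mean by 3 SD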); details: DAMGO EC20, Fluo-4 calcium flux, at 1 µM; active compounds read high
[4] = test system: TRPC4 beta (transient receptor potential cation channel C4), mouse; assay: potentiation of DAMGO EC20 TRPC4 response – cell-based, Fluo-4, HEK293 TRPC4beta/mu-opioid, confirmation (AID 2555;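 active = primary screen hit whose calcium fluorescence ratio, in both repeats, exceeds the weak agonist control mean by 3 SD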); details: DAMGO EC20, Fluo-4 calcium flux, at 10 µM; active compounds read high
[5] = biological target: Short transient receptor potential channel 4 (Mus musculus) (UniProt Q9QUQ5); assay: blockers of DAMGO-evoked TRPC4 calcium flux – cell-based, Fluo4, HEK293 TRPC4beta/mu-opioid, confirmation (AID 2636;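 active = calcium signal cut by more than 3 SD below the full-agonist control yet still positive, in both repeats and the earlier primary screen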); details: at 10 µM; active compounds read high
[6] = biological target: Short transient receptor potential channel 4 (Mus musculus) (UniProt Q9QUQ5); assay: blockers of DAMGO-evoked TRPC4 calcium flux – cell-based, second round, Fluo4, HEK293 TRPC4beta/mu-opioid, 1 µM, confirmation (AID 2637;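 active = calcium signal ratio cut to more than 3 SD under the fully stimulated control mean yet still positive, in both repeats and the primary screen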); details: at 1 µM; active compounds read high
[7] = biological target: Short transient receptor potential channel 4 (Mus musculus) (UniProt Q9QUQ5); assay: potentiation of DAMGO-evoked TRPC4 calcium signal – cell-based, HEK293 TRPC4/mu-opioid, Fluo-4 calcium, EC20 DAMGO, dose response (AID 434941);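 also: calcium entry triggered by an EC20 dose of DAMGO at the co-expressed mu-opioid receptor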
[8] = biological target: Short transient receptor potential channel 4 (Mus musculus) (UniProt Q9QUQ5); assay: block of DAMGO-driven TRPC4 calcium entry – cell-based, HEK293 TRPC4/mu-opioid, Fluo-4 calcium, dose response (AID 434942;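 active = primary screen inhibitor hit that blocks the TRPC4 channel at some tested dose, yielding a dose curve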)
[9] = biological target: Short transient receptor potential channel 6 (Mus musculus) (UniProt Q61143); assay: TRPC6 blockade by TRPC4 inhibitor hits – cell-based, HEK293, membrane potential dye, duplicate, selectivity assay for TRPC4 inhibitor project, confirmation (AID 434948;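 active = active in primary screen and both duplicates, each dropping signal beyond three positive-control SD with fluorescence still positive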); details: HEK293 TRPC6, membrane potential dye fluorescence, at 10 µM, stimulated with maximal-effect acetylcholine; active compounds read high
[10] = biological target: Short transient receptor potential channel 6 (Mus musculus) (UniProt Q61143); assay: TRPC6 opening by TRPC4 activator hits – cell-based, HEK293, membrane potential dye, duplicate, selectivity assay for TRPC4 activator project, confirmation (AID 434950;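 active = membrane potential signal rise above negative control mean plus 3 SD in both duplicates, also active in the earlier TRPC4 screen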;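 as to activation: 0% = buffer only wells and 100% = acetylcholine maximal-effect wells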); details: HEK293 TRPC6, membrane potential fluorescence, at 10 µM; activation: active compounds read high; outcome: activation
[11] = biological target: Short transient receptor potential channel 6 (Mus musculus) (UniProt Q61143); assay: positive modulators of mouse TRPC6 channel – HEK293 cells, membrane potential dye, duplicate, selectivity assay for TRPC4 potentiator project, confirmation (AID 434952;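 active = compound raising the membrane signal above positive-control mean plus 3 SD in both repeats, and a primary screen hit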); details: HEK293 TRPC6, membrane potential dye fluorescence, at 10 µM, maximal acetylcholine added after compound; active compounds read high
[12] = biological target: Short transient receptor potential channel 4 (Mus musculus) (UniProt Q9QUQ5); assay: calcium flux activators in TRPC4/5HT1a cells, counter-screen for TRPC4 activator project, cell-based, second counter screen, HEK293 TRPC4/5HT1a, Fluo-4 (AID 434977;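 active = calcium signal rise above buffer-control mean plus 5 SD in both duplicates, and also a hit in the primary screen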;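 as to activation: plate controls were assay buffer for no effect and maximal serotonin response for full effect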); details: Fluo-4 calcium flux, at 10 µM; active compounds read high
[13] = serotonin-gated TRPC4 signal block – cell-based, second counter screen, HEK293 TRPC4/5HT1a, Fluo-4, counter-screen for TRPC4 inhibitor project, confirmation (AID 434978;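 active = primary screen active whose calcium signal fell more than 3 SD beyond the full-serotonin control mean in both duplicate plates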;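 also: serotonin given first at submaximal then at maximal dose after compound preincubation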); details: Fluo-4 calcium flux, at 10 µM, serotonin added to trigger calcium flux; active compounds read high
[14] = test system: TRPC4 (mouse), co-expressed with 5HT1a in HEK293; assay: enhancement of serotonin-evoked TRPC4 response – cell-based, second counter screen, HEK293 TRPC4/5HT1a, Fluo-4, counter-screen for TRPC4 potentiator project, confirmation (AID 434979;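 active = signal rise over 3 SD above mean of control wells given weak agonist, in both repeats and first screen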); details: Fluo-4 calcium flux, at 10 µM, serotonin added at its EC20 dose; active compounds read high
[15] = nonspecific calcium rise without TRPC4 – cell-based, HEK293 mu-opioid receptor line, counter-screen for TRPC4 activator project, confirmation (AID 449723;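 active = hit in primary screen, with calcium signal over 5 SD above buffer well mean in both duplicates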;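 also: counter screen cells carry the mu-opioid receptor alone and lack TRPC4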); details: HEK293 mu-opioid cells, Fluo-4 calcium fluorescence, at 10 µM; active compounds read high
[16] = nonspecific potentiation of DAMGO calcium response – cell-based, HEK293 mu-opioid receptor line, counter-screen for TRPC4 allosteric potentiator project, confirmation (AID 449724;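 active = calcium signal rise more than 3 SD above the low-dose agonist control mean, in both duplicate plates and the primary screen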;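 also: HEK293 cells carrying mu-opioid receptor only with no TRPC4 channel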); details: HEK293 mu-opioid receptor cells, Fluo-4 calcium flux, at 10 µM, compound added before EC20 DAMGO stimulus; active compounds read high

Measured: activation

Sequence of Short transient receptor potential channel 6 (Mus musculus) (Q61143 whole entry, looked up): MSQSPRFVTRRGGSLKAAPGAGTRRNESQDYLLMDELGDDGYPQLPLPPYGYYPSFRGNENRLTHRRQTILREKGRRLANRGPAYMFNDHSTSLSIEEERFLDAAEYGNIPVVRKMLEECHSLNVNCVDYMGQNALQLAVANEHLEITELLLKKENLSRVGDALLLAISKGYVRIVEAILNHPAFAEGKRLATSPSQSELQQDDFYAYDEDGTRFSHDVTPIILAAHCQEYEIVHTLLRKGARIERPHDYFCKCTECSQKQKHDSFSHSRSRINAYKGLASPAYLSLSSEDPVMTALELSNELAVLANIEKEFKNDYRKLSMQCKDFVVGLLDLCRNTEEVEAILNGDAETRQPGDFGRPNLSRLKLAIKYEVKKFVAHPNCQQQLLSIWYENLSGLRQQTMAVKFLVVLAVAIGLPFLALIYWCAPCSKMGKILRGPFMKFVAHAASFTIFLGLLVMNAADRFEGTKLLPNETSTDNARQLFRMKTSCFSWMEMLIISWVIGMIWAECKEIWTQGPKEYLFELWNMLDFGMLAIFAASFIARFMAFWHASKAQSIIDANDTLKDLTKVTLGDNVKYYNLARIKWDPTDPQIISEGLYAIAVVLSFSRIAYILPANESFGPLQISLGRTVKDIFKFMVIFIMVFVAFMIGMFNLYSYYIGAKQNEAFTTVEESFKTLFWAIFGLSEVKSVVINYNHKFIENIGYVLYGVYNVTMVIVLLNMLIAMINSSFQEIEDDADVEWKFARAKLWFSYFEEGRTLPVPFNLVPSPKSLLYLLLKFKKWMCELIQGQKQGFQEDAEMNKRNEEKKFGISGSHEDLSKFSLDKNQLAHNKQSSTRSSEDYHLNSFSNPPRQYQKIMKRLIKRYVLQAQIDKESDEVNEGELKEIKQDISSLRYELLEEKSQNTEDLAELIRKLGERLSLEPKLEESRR
Sequence of Short transient receptor potential channel 4 (Mus musculus) (Q9QUQ5 whole entry, looked up): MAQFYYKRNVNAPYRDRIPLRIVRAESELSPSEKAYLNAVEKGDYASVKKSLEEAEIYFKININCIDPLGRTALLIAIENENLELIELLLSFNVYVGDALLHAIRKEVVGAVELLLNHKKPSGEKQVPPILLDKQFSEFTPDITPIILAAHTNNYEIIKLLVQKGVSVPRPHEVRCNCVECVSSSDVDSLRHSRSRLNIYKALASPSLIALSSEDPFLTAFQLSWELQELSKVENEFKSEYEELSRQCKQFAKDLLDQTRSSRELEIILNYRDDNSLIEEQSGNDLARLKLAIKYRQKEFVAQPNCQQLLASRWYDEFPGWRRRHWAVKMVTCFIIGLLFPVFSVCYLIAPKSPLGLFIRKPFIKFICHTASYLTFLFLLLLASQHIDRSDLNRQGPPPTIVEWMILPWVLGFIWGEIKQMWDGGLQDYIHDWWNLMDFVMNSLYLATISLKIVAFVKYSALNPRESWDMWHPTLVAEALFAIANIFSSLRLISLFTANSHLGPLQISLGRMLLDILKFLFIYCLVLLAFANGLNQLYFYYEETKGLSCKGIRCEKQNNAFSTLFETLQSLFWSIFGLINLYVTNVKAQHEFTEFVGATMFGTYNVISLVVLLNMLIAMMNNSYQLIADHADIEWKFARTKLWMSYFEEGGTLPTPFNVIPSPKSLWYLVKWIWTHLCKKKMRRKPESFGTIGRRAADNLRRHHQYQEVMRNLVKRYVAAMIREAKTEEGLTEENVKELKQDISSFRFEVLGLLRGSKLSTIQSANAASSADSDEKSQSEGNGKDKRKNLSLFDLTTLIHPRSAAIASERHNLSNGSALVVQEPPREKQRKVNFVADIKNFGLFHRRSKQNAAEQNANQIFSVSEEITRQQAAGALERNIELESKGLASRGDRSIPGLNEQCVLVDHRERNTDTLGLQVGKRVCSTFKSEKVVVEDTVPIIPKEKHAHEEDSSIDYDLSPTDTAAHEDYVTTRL

COc1ccc2c(Cl)c(-c3nnc4n3CCCCC4)sc2c1
active: [1] 117% | [10] 52%
inactive: all other assays above

Cc1onc(-c2ccccc2Cl)c1C(=O)N1CCN(C/C=C/c2ccccc2)CC1
active: [1] 190% | [10] 38.5%
inactive: all other assays above

COC(=O)C1CCN(Cc2cn(-c3ccccc3)nc2-c2ccc3c(c2)OCO3)CC1
active: [10] 45%
inactive: all other assays above

O=C(CCCCn1c(=O)[nH]c2ccccc2c1=O)NC1CCN(Cc2ccccc2)CC1
active: [10] 35%
inactive: all other assays above

Cc1csc2c(N3CCN(C(=O)Nc4ccc(OC(F)(F)F)cc4)CC3)ncnc12
active: [1] 75% | [12] 43.3%
inactive: all other assays above

O=C(COc1cc(Cl)c(Cl)cc1Cl)NCCc1ccccn1
active: [1] 60% | [10] 53.5% | [12] 12.5%
inactive: all other assays above

Cc1cccc(C(=O)NC(=S)NNC(=O)Cc2ccccc2)c1
active: [1] 238% | [10] 32.5% | [12] 133% | [15] 44.1%
inactive: all other assays above

CNCC(=O)N1CCN(c2ncc(C(F)(F)F)cc2Cl)CC1
active: [1] 155% | [2] 128% | [12] 79.5%
inactive: all other assays above

COc1cccc(C(=O)OC2CCCN(C)C2)c1 (centres undefined)
active: [1] 135% | [2] 85% | [10] 43% | [12] 48.9%
inactive: all other assays above

CN(CCc1ccccn1)C(=O)CC1C(=O)NCCN1Cc1ccc(-c2ccccc2)cc1 (centres undefined)
active: [1] 130% | [10] 42.5% | [12] 31.3%
inactive: all other assays above

NCCCNC(=O)c1cc2ccccc2[nH]1
active: [1] 220% | [12] 6.83%
inactive: all other assays above

CN1CCN(c2ccc(NC(=O)c3ccc(-c4cccc([N+](=O)[O-])c4)o3)cc2)CC1
active: [1] 87%
inactive: all other assays above

O=C(Nc1ccc(Cl)cc1)N1CCC(c2nc(-c3cccs3)no2)CC1
active: [1] 158% | [12] 46.6%
inactive: all other assays above

COc1ccc2nc(SCCN(C)C)[nH]c2c1
active: [1] 108% | [2] 87% | [12] 35.7%
inactive: all other assays above
